# Bioassay records (PubChem BioAssay)
# Rab9 promoter act – activates the Rab9 promoter; actives 2.8% (n = 320,000); Huh7 Rab9 promoter-luciferase reporter, luminescence, 24 h; Potency, µM (top dose mostly 9.22 µM), inactives show at the highest dose activation, negative = inhibition, actives largely listed as activators; note: % of control where 0% means no effect; nearly all actives have a fitted effect of over 60% in size
#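 Quantitative HTS format; Huh7 Rab9-luciferase reporter cells (1500/well) receive compound 2 h post-plating, incubate 24 h at 37 °C, then get luciferase reagent for 10 min before luminescence reading.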
# SMN2 splice up – increases expression of the SMN2 splice variant; HEK293 SMN2-luciferase splicing reporter, luminescence, 30-36 h; actives 2.8% (n = 210,000); Potency, µM (doses to about 46.1 µM), inactives show top-dose activity change, positive = activation, actives largely listed as activators; note: % of control where 0% means no effect; nearly all actives have a fitted effect of over 55% in size
#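 HEK293 cells carry an SMN2 minigene-luciferase reporter in which exon 7 inclusion puts luciferase in frame. Cells were seeded at 2000 cells/well, attached for 10-12 hours, then exposed to compounds for 30-36 hours at 37C before ONE-Glo luminescence.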
# ELG1 genotoxic – induces genotoxicity in HEK293T cells with luciferase-tagged ELG1 | HEK293T ELG1-luciferase reporter, luminescence, 16 h | Potency, µM (highest dose often 46 µM), inactives show at the highest dose activity change, positive = activation, hits mostly activators | actives 1.3% (n = 330,000) | AID 504466; note: % of control where 0% means no effect; nearly all actives have a fitted effect of over 60% in size
#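 Genotoxicity was scored as increased ELG1-luciferase reporter signal, measured by ONE-Glo luminescence (30 min, room temperature). Compound or vehicle exposure of the HEK293T reporter cells lasted 16 hr at 37°C.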
# KinaseGlo FLuc – Kinase-Glo luciferase inhibition (counter-screen); actives 0.28% (n = 200,000); Kinase-Glo luciferase, ATP luminescence, 8 min; Potency, µM (top dose mostly 38.3 µM), without a hit: at the top dose activity change, negative = inhibition, hits mostly inhibitors; note: % is set by controls: 0 for no effect and ±100 for the full control effect; nearly all actives have a fitted effect of over 60% in size
#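 Kinase-Glo luciferase light output from ATP and luciferin was measured with 10 uM ATP, within the enzyme's linear range. Buffer: 50 mM imidazole pH 7.2, 50 mM KCl, 7 mM MgCl2, 0.01% Tween 20, 0.05% BSA; luminescence read after 8 min at ambient temperature.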
# NPC1 promoter act – activators of NPC1 promoter; Huh7 NPC1 promoter luciferase reporter, 24 h; Potency, µM (titrated, usually from 9.22 µM), inactives show at the highest dose activation, hits mostly activators; actives 2.4% (n = 320,000); note: % of control where 0% means no effect; nearly all actives have a fitted effect of over 60% in size
#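 Luciferase expression driven by the NPC1 promoter was measured in stably transfected Huh7 cells after a 24 h compound incubation, using a luciferase reagent and a luminescence read.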
# FLuc modulator – inhibits or activates purified firefly luciferase, miR-21 counter-screen. P08659. purified FLuc, Km substrates, luminescence inhibition. Potency, µM (titrated, usually from 57.5 µM), without a hit: top-dose activity change, negative = inhibition, hits mostly inhibitors. actives 6.9% (n = 360,000);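 note: plate controls were vehicle for no effect and reference inhibitor for full effect; nearly all actives have a fitted effect of over 55% in size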
# Target sequence (P08659 whole entry, looked up): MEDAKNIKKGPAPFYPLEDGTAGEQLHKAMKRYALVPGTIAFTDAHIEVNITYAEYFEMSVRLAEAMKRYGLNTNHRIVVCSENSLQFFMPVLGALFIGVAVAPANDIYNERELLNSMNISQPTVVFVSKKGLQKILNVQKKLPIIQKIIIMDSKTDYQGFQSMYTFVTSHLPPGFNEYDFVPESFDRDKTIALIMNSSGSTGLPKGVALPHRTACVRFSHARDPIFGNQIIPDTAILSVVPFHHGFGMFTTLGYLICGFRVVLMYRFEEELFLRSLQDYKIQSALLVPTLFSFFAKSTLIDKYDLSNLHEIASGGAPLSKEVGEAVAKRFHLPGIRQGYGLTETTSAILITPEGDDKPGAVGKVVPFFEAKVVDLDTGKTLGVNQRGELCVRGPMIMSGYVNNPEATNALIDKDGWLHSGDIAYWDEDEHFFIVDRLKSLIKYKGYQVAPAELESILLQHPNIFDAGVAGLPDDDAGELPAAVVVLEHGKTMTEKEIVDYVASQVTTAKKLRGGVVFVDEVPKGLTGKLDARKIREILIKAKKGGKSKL
#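 Purified P. pyralis luciferase, 10 nM final, with Km-level 10 uM D-luciferin and 10 uM ATP in 50 mM Tris acetate pH 7.5, 10 mM Mg acetate, 0.01% Tween-20, 0.05% BSA; 6-point qHTS titration about 60 µM downward; luminescence read.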
# Numbers without * were called inactive; u = inconclusive; x = not tested or not shown; [ ] = remark or other dose. Compounds with a hit are over-represented: about 7.5% of the library has one in this group of screens. Calls come from the whole dose curve; as a rule, active = well fitted curve in the direction sought with a large enough effect; inconclusive = small, poorly fitted or top-dose-only effect, or another doubt; inactive = no such curve, though single readings can be large; an effect the other way counts as inactive or inconclusive. Potency is the fitted concentration of half-maximal effect.
SMILES,Rab9 promoter act,SMN2 splice up,ELG1 genotoxic,KinaseGlo FLuc,NPC1 promoter act,FLuc modulator
Cc1ccc(Nc2ncnc(-n3cccc3)n2)cc1Cl,3.2µM*,x,u,x,u,2.7µM*
O=[N+]([O-])c1cccn2cc(-c3ccc(Br)cc3)nc12,2.8µM*,x,u,2%,u,u
Cc1ccc2nc(C)cc(C(=O)OCC(=O)Nc3cccnc3Cl)c2c1,5%,7%,2%,-2%,1%,0%
Cc1ccsc1C(=O)OCC(=O)Nc1sccc1C(N)=O,u,22%,7%,-11%,u,5.4µM*
Cc1cc(C(=O)CN2CCC(C)CC2)c(C)n1-c1ccccc1F,-8%,u,u,1%,-8%,1.9µM*
O=C(NCCCN1CCOCC1)c1cc2c(s1)CCCC2,16%,25%,8%,-1%,11%,3%[2.3 µM]
CN1/C(=C\C=C2/SC(=S)N(CC(=O)O)C2=O)C(C)(C)c2ccccc21,1%,-22%,-5%,-16%,-6%,17µM*
O=C(CCn1c(=S)oc2ccccc21)NC1CCCCC1,-1%,x,7%,x,-3%,-2%
O=C(NCCN1CCCC1)c1ccc(-n2c(=O)c(=O)[nH]c3ccccc32)cc1,x,x,x,-3%,x,x
Cc1ccc(C(=O)OCC(=O)c2ccccc2)cc1,0.56µM*,x,0.58µM*,x,0.32µM*,1.9µM*
N/C(=N\OC(=O)c1ccc(F)cc1)c1ccccc1,u,5%,u,8.9µM*,u,0.17µM*
Cc1cc(-c2nnc(CCC(=O)NCc3ccc(OC(F)(F)F)cc3)o2)no1,0%,x,0%,x,-2%,2%
CCn1ccc(C(=O)Nc2ccc(N(C)C(C)=O)cc2)n1,u,18%,u,-15%,22%,u
CCc1ccc(C(=O)COC(=O)CNC(=O)CNC(=O)Cc2ccccc2)cc1,-2%,-7%,-1%,-2%,1%,u
Cc1ccc(-c2nc3ccsc3c(=O)o2)cc1,2.5µM*,105%,18µM*,-12%,2.8µM*,2.7µM*
S=c1[nH]nc(-c2cccc(Cl)c2)n1CCN1CCCCC1,0%,9%,1%,1%,-2%,0%
Cc1nnc(NCc2ccccc2)c2c1nnn2Cc1ccccc1Cl,x,7%,x,x,x,-1%
Cc1nc(SCc2ccccc2F)c2cnn(-c3ccccc3)c2n1,u,35µM*,9%,-4%,7%,u
O=C(NC1CC1)c1sc2ccccc2c1Cl,u,x,u,x,u,15µM*
CS(=O)(=O)c1ccc2nc(NC(=O)c3ccc(=O)[nH]c3)sc2c1,7%,x,6%,x,-7%,6.7µM*
O=C(Nc1ccc(Cl)cc1)Nc1ccc2c(c1)N1CCN=C1S2,11%,-25%,-6%,-7%,10%,8.5µM*
CCOc1ccc(C2CC(=O)c3c([nH]c(C(=O)OCCOc4ccccc4)c3C)C2)cc1 (centres undefined),x,1%,x,x,x,-7%
COc1ccc(-n2nc(C(=O)NCC(=O)N3CCN(c4ccccc4)CC3)c3ccccc3c2=O)c(OC)c1,u,x,0%,x,u,0.54µM*
Cc1nc(NC(=O)c2csc3ccccc23)sc1C,1.3µM*,7.9µM*,u,-1%,u,0.85µM*
Cc1ccccc1OCc1nc2c3cnn(-c4ccccc4Br)c3ncn2n1,x,1%,x,x,x,u
SMILES,Rab9 promoter act,SMN2 splice up,ELG1 genotoxic,KinaseGlo FLuc,NPC1 promoter act,FLuc modulator
Cc1ccc(-c2cc(C(=O)N3CC(C)OC(C)C3)c3ccccc3n2)o1 (centres undefined),-1%,x,9%,x,-1%,11µM*
CCOc1ccc(CNC(=O)Cn2ccc3cc(S(=O)(=O)N4CCCCC4)ccc32)cc1,x,x,x,x,x,-4%
COc1ccc(-c2nc(SCC(=O)NCCc3ccccc3)n[nH]2)cc1,x,x,x,x,x,17µM*
CCSc1nc(N)c2c(C)c(C)sc2n1,2%,17%,9%,1%,2%,u
CC1=NN(c2ccc(C(=O)O)cc2)C(=O)/C1=C\c1ccc(OC(=O)c2cccs2)cc1,1%,8%,-1%,0%,-6%,24µM*
COC(=O)c1sccc1NC(=O)Nc1ccc(C)cc1C,7%,x,10%,x,5%,-18%
C=CCn1cc(/C=N/Nc2nc3ccccc3[nH]2)c2ccccc21,-6%,30%,10%,2%,1%,5.4µM*
O=[N+]([O-])c1ccc(-c2cn(-c3ccccc3F)c(=S)[nH]2)cc1,1.4µM*,14%,10%,0%,u,1%
Cc1ccc(CNC(=O)CNC(=O)c2ccc(Br)o2)cc1,-1%,x,-1%,x,0%,2%
COc1cccc2oc(-c3ccc(O)cc3)cc(=O)c12,x,x,x,-19%,x,x
O=C(Nc1ccccc1)Nc1cccc2ccccc12,19%,x,0%,x,11%,u
Cc1cccc(CSc2ncc(Cl)c(C(=O)Nc3sc4c(c3C(N)=O)CCCC4)n2)c1,x,4%,x,x,x,-2%
CSc1c(-c2ccccn2)c(N)nn1C(=O)C1CC1,0%,x,0%,x,0%,19µM*
O=C(N/N=C/c1ccc2c(c1)OCO2)C1COc2ccccc2O1 (centres undefined),15%,13%,3%,-1%,1%,17µM*
Cc1sc(NC(=O)C2=COCCO2)c(C(N)=O)c1C,22%,x,28%,x,14%,17µM*
Cc1noc(C)c1CSc1nc2ccccc2c(=O)n1-c1ccc(F)cc1F,-11%,11µM*,18%,2%,-22%,-1%
C=CCn1c(N/N=C/c2ccc(O)cc2)nc2ccccc2c1=O,30%,-1%,u,-16%,-2%,2.4µM*
O=C(COc1ccccc1)Nc1nc(-c2cccs2)cs1,-1%,-10%,7%,0%,7%,u
O=C(Cn1nc2ccccc2n1)N/N=C/c1cc(Cl)cc([N+](=O)[O-])c1O,-3%,-23%,6%,-3%,-1%,u
CC(=O)c1cccc(-c2csc(N3CCC(C(N)=O)CC3)n2)c1,0.4µM*,x,14%,x,1.3µM*,17µM*
Cc1ccc(C(=O)Nc2nc(=O)n(C(=O)c3ccccc3Cl)s2)cc1,3.2µM*,u,u,-1%,u,5.4µM*
Cc1cc(C)n(C(=O)c2cc3c(s2)CCCC3)n1,8%,8%,2%,-10%,18%,24µM*
COc1cccc(/C=N/Nc2nc3ccccc3[nH]2)c1OC,2.5µM*,x,-20%,x,4µM*,5.4µM*
CC(C)(C)n1ncc2c(=O)n(Cc3cccc(Cl)c3Cl)cnc21,x,x,x,x,x,-12%
CCOc1ccc(Cl)cc1S(=O)(=O)n1nnc2ccccc21,-6%,25µM*,-5%,2%,-2%,0%[2.3 µM]
